{
  "source": "PubChem BioAssay AID1008",
  "about": "(NMMLSC, 2008)",
  "note": "Among all 190,000 compounds or so, about 240 (0.13%) were called active. Shown is part of a subset that was picked to be rich in actives. Unmarked numbers belong to inactive results. No stated cut-off is given here; in the data, active means inhibition above about 40%.",
  "data": [
    {"biological_target": "Bcl-2-related protein A1 (Homo sapiens) (UniProt Q16548)", "sequence (Q16548 whole entry, looked up)": "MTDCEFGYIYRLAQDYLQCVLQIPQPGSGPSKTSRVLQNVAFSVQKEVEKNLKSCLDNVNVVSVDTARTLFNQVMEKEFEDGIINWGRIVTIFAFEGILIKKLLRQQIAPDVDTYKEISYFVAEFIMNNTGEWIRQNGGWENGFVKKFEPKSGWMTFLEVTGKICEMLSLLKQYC", "test": "Bfl-1/Bim complex disruptors – biochemical, multiplexed, bead-based flow cytometry, primary screen (AID 1008);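 further: 0% = wells without compound plus tracer and 100% = blocker peptide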", "settings": "Bim-Bfl-1 binding inhibition, at 10 µM, stronger effect = higher value", "values": [
      {"smiles": "Cn1cc(CN2CCC(C(O)CCc3ccccc3)CC2)c(-c2ccccc2F)n1", "note": "(stereo not given)", "inhibition": "-5%"},
      {"smiles": "CC1(C)CC(=O)c2ccc(O)cc2O1", "inhibition": "-4%"},
      {"smiles": "C/C(=N/NS(=O)(=O)c1ccccc1)c1ccc(NC(=O)C(F)(F)F)cc1", "inhibition": "-2%"},
      {"smiles": "COc1ccc(OC)c2[nH]c(=O)c(CCNC(=O)C(=O)c3c[nH]c4ccccc34)cc12", "inhibition": "-9%"},
      {"smiles": "COc1ccc(NC(=O)Nc2ccc3nsnc3c2)cc1", "inhibition": "-1%"},
      {"smiles": "Cn1c(=O)c([N+](=O)[O-])c(Oc2ccccc2)c2ccccc21", "inhibition": "0%"},
      {"smiles": "CN(C(=O)COc1ncnc2c1cnn2-c1ccccc1)C1CCCCC1", "inhibition": "-7%"},
      {"smiles": "CN(C(=O)c1c(Cl)cnn1C)C12CC3CC(CC(C3)C1)C2", "inhibition": "21%"},
      {"smiles": "C=CCOC(=O)C1=C(C)N=C2SCCC(=O)N2C1/C=C/c1ccccc1OC", "note": "(stereo not given)", "inhibition": "-9%"},
      {"smiles": "Cc1ccc(NC(=S)N(CCN2CCCCC2)Cc2ccco2)cc1C", "inhibition": "-3%"},
      {"smiles": "COc1cccc(C(O)Cc2nc3ccccc3n2C)c1OC", "note": "(stereo not given)", "inhibition": "-3%"},
      {"smiles": "COc1cccc(CNC(=O)CCN2C(=S)NC(C)(C)CC2C)c1", "note": "(stereo not given)", "inhibition": "-5%"},
      {"smiles": "Cc1nonc1C1CCCN1Cc1nc(-c2ccc(F)cc2F)oc1C", "note": "(stereo not given)", "inhibition": "-4%"},
      {"smiles": "Cc1ccc(/C=C/C(=O)Nc2ccc([N+](=O)[O-])c(NC(=O)/C=C/c3ccc(C)o3)c2)o1", "inhibition": "40% (active)"},
      {"smiles": "C=CCN(CC=C)C(=O)COC(=O)c1n[nH]c2ccccc12", "inhibition": "-7%"},
      {"smiles": "Cc1c(NC(=O)/C=C/C(=O)O)cccc1[N+](=O)[O-]", "inhibition": "-15%"},
      {"smiles": "CCO[C@H]1OC(C(=O)N2CCOCC2)=C[C@@H](c2ccc3c(c2)OCO3)[C@@H]1CCCO", "inhibition": "-4%"},
      {"smiles": "COC(=O)COc1ccc(C2NC(=O)NC(C)=C2C(=O)NCc2ccccc2)cc1OC", "note": "(stereo not given)", "inhibition": "-9%"},
      {"smiles": "Cc1cccc(C2c3[nH]c4ccccc4c3CCN2C(=O)c2cc(-c3cccn3C)n[nH]2)n1", "note": "(stereo not given)", "inhibition": "-4%"},
      {"smiles": "O=[N+]([O-])c1cccc(-c2nnc3c4ccccc4c4ccccc4n23)c1", "inhibition": "-7%"},
      {"smiles": "CCCCNS(=O)(=O)c1ccc2nc(SCC(=O)Nc3cc(C)cc(C)c3)[nH]c2c1", "inhibition": "-1%"},
      {"smiles": "CC(C)CN(C(=O)CN1CCN(S(=O)(=O)c2ccccc2)CC1)c1c(N)n(CC(C)C)c(=O)[nH]c1=O", "inhibition": "-2%"},
      {"smiles": "CCc1ccc(C2C(C#N)=C(N)N(N(C)C)C3=C2C(=O)CCC3)s1", "note": "(stereo not given)", "inhibition": "0%"},
      {"smiles": "Cc1cccc(C)c1N1CCN(S(=O)(=O)N2CCCCC2)CC1", "inhibition": "-3%"},
      {"smiles": "Nc1nc(CC(=O)CSc2ccc(Cl)cc2)nc(Nc2ccc(F)cc2)n1", "inhibition": "-12%"},
      {"smiles": "Cc1oc2c(c1C(=O)N1CCOCC1)C(=O)c1ccccc1C2=O", "inhibition": "-1%"},
      {"smiles": "O=C(Cc1ccc(F)cc1)N/N=C/c1ccc2c(c1)OCO2", "inhibition": "-2%"},
      {"smiles": "COc1ccc(NC(=O)Nc2ccc3nc(C)c(C)nc3c2)cc1", "inhibition": "-2%"},
      {"smiles": "O=C(CSc1ncnc2scc(-c3ccccc3)c12)NCc1ccc2c(c1)OCO2", "inhibition": "0%"},
      {"smiles": "c1ccc(-c2cc3c(NCC4COc5ccccc5O4)ncnc3s2)cc1", "note": "(stereo not given)", "inhibition": "-5%"},
      {"smiles": "CN(C)S(=O)(=O)N1CCN(c2ccc([N+](=O)[O-])cc2)CC1", "inhibition": "0%"},
      {"smiles": "CN1CCN(c2nc(Nc3ccc(O)cc3)nc3ccccc23)CC1", "inhibition": "-5%"},
      {"smiles": "CN(CCN1CCOCC1)Cc1nc(-c2ccc3c(c2)OCO3)no1", "inhibition": "-5%"},
      {"smiles": "CC(=O)Nc1ccc(NC(=S)NC(=O)/C=C/c2ccccc2)cc1", "inhibition": "-3%"},
      {"smiles": "CCOC(=O)CSC1=N/C(=C/c2ccc(-n3cncn3)cc2)C(=O)N1C(C)=O", "inhibition": "-5%"},
      {"smiles": "Fc1ccc(COc2cccc(-c3n[nH]c(=S)o3)c2)cc1", "inhibition": "5%"},
      {"smiles": "CCOC(=O)c1cc2c(nc1NC(=S)Nc1ccccc1)CC(C)(CC)OC2", "note": "(stereo not given)", "inhibition": "-11%"},
      {"smiles": "Cc1ccc(CC(=O)Nc2ccc(OC(F)F)c(Cl)c2)cc1C", "inhibition": "-6%"},
      {"smiles": "CCCCCN(C(=O)NC(=O)Nc1cccc(C)c1C)S(C)(=O)=O", "inhibition": "-7%"},
      {"smiles": "Cc1[nH]c2ccccc2c1SCC(=O)Nc1nccs1", "inhibition": "-5%"},
      {"smiles": "CCCCNC(=S)N/N=C1\\CCCCc2ccccc21", "inhibition": "0%"},
      {"smiles": "O=C(/C=C/c1ccc(Cl)cc1)Nc1ccc(Br)cn1", "inhibition": "-6%"},
      {"smiles": "O=C(CN1CCCCCC1)NCCN1C(=O)S/C(=C\\c2ccccc2Cl)C1=O", "inhibition": "-4%"},
      {"smiles": "COC(=O)c1cc2occc2n1Cc1nc(-c2ccccc2C)oc1C", "inhibition": "0%"},
      {"smiles": "O=c1[nH]n2c(=O)c3c([nH]c2c1N=Nc1ccccc1)CCC3", "inhibition": "0%"},
      {"smiles": "CCc1cccc(CC)c1NC(=S)NCc1ccc2[nH]c(C)cc2c1", "inhibition": "-2%"},
      {"smiles": "CN(c1ccc2nc3ccccc3c(=O)n2n1)C1CCCCC1", "inhibition": "-3%"},
      {"smiles": "Cc1ccc(NC(=O)Cn2c(=O)n(CCC(=O)NC3CCN(Cc4ccccc4)CC3)c(=O)c3ccccc32)cc1", "inhibition": "-9%"},
      {"smiles": "O=C1C=CC(=O)N1c1ccc(N2CCCCC2)cc1", "inhibition": "11%"},
      {"smiles": "O=[N+]([O-])c1c(NCCO)cc(Sc2nc3ccccc3s2)c2nonc12", "inhibition": "56% (active)"},
      {"smiles": "CCc1ccc(C(=O)OCC(=O)NCC(F)(F)F)cc1", "inhibition": "-3%"},
      {"smiles": "CC(=O)Nc1cccc(/C(C)=N/NC(=O)c2c(-c3ccccc3Cl)noc2C)c1", "inhibition": "0%"},
      {"smiles": "CC(C(=O)NC1CCCC1)N(c1ccc(Oc2ccccc2)cc1)S(C)(=O)=O", "note": "(stereo not given)", "inhibition": "-2%"},
      {"smiles": "O=C(NCC1CCN(Cc2ccccc2Cl)CC1)Nc1cccc(Cl)c1", "inhibition": "-6%"},
      {"smiles": "CCCCN=C1C([N+](=O)[O-])=CC=C2C1=NC1(CCCCC1)N2O", "inhibition": "0%"},
      {"smiles": "O=C(CCN1CCCCC1)N=Nc1c(O)[nH]c2ccccc12", "inhibition": "0%"},
      {"smiles": "CN1CCN(S(=O)(=O)c2cccc(C(=O)N3CCc4ccccc43)c2)CC1", "inhibition": "1%"},
      {"smiles": "CN(C)/N=C/c1cc(Cl)cc([N+](=O)[O-])c1O", "inhibition": "0%"},
      {"smiles": "CCN(CC)CCCNC(=O)c1ccc2c(=O)n(Cc3ccc4c(c3)OCO4)c(=S)[nH]c2c1", "inhibition": "-5%"},
      {"smiles": "COc1ccc(N2C(=O)C(CC(=O)Nc3ccc(F)cc3)N(CCc3cccs3)C2=O)cc1", "note": "(stereo not given)", "inhibition": "-3%"}
    ]}
  ]
}
